Measured values taken from article PMC7819943, “Rice protein-binding microarrays: a tool to detect cis-acting elements near promoter regions in rice”.
Whole data set: some 39,000 sequences, median “fluorescence intensity (a.u.)” near 4,300, cut for the highest 2% near 39,000. What follows is part of a selection rich in the highest values, with near analogues and random picks from the rest.

Molecular target: T1, OsSMF1 (Oryza sativa, UniProt Q6ZLB0 1-436)
T1 sequence: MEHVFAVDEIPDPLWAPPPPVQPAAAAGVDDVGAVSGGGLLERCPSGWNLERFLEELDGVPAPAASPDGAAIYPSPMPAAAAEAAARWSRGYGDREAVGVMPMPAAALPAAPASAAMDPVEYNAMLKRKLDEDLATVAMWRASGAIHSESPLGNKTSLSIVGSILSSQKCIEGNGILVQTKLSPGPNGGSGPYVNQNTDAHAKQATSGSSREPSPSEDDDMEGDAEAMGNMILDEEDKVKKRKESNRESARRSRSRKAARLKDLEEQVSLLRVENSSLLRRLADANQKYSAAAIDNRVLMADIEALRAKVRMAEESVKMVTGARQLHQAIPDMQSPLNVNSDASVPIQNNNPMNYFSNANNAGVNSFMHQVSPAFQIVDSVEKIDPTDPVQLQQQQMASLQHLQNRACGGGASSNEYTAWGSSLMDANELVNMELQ
Experiment: protein-binding microarray (RPBM); PBS, 2% BSA, 51.3 ng/ul salmon testes DNA, 50 uM zinc acetate, 200 nM TF, 25 C, 1 h; high values mean tight binding
Details: protein: recombinant; tags: N-terminal polyhistidine and DsRed monomer fusion (pET32a); chain copies: 2; label: CyDye5-dUTP incorporated in the synthesized complementary strand; 3' TTTTT single-stranded linker to array surface; dsDNA, one strand shown
How it was run: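 Binding signal here means per-feature fluorescence intensity in arbitrary units. The values were read on an Axon 4000B scanner after a custom Agilent array, double-stranded by primer extension with Cy5-dUTP, was incubated with 200 nM protein at 25 °C for 1 h in PBS with 2% BSA, salmon testes DNA and 50 µM zinc acetate, then washed. The proteins were transcription factors with an N-terminal polyhistidine tag and DsRed, expressed in E. coli BL21-CodonPlus and purified on Ni–NTA.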

Q: Which binding signal does the source give for “TCATCCCCTGATCGTCATCAGCATTCTCACCGTCGGCGCTCGGAGTCACCTAGTGCAG” here?
A: Its binding signal is 4690 fluorescence intensity (a.u.).

Q: For “CAGTTGACAAATGACAACCGGCACGTTTGCAACATGCAAGCGGAGTCACCTAGTGCAG”, which binding signal is on record?
A: The binding signal was 3220 fluorescence intensity (a.u.).

Q: How did the binding signal turn out when “TCAGCGGCAGCCCACCCGACTGGGCCGGTCATCGGCGCCACGGAGTCACCTAGTGCAG” was run?
A: Its binding signal is 3470 fluorescence intensity (a.u.).

Q: With “GAGGTGTACCACTAAGTGTGTACGTGTATAGTGGGGCGTGCGGAGTCACCTAGTGCAG” as the sequence, how does the binding signal read?
A: The binding signal was 7420 fluorescence intensity (a.u.).

Q: “ATTGGGGAGAGGAGCTGGGCGAGGCGGGGCTTGGGCTCGGCGGAGTCACCTAGTGCAG” was tested. Which binding signal did it give?
A: Its binding signal is 3390 fluorescence intensity (a.u.).

Q: With “TGTTCATCCAAGGAGATTATCAGGTTGTTTGTATATATAACGGAGTCACCTAGTGCAG” as the sequence, how does the binding signal read?
A: Its binding signal is 26400 fluorescence intensity (a.u.).

Q: Which binding signal does the source give for “CGGCAACAGCGGTGACAACGTGACGACGGGTGACGAGGCGCGGAGTCACCTAGTGCAG” here?
A: Its binding signal is 5320 fluorescence intensity (a.u.).

Q: How did the binding signal turn out when “GCAATCTTTGCCTTGGTCCTCTTGAAGTCTTTGGCGGTATCGGAGTCACCTAGTGCAG” was run?
A: The binding signal was 27700 fluorescence intensity (a.u.).

Q: “CATAATTTTAGGTATCGCTAGGATTTAATTTACACTGTAGCGGAGTCACCTAGTGCAG” was tested. Which binding signal did it give?
A: The binding signal was 3370 fluorescence intensity (a.u.).

Q: For “TGCTTAGCCGTGCGGCCCGTGCGGCGTCAATGGCGTGGCGCGGAGTCACCTAGTGCAG”, which binding signal is on record?
A: The binding signal was 4440 fluorescence intensity (a.u.).

Q: With “ACCACGACCACCACAACACCACCACCTCTTCTCCTAGTCACGGAGTCACCTAGTGCAG” as the sequence, how does the binding signal read?
A: Its binding signal is 3570 fluorescence intensity (a.u.).

Q: “TATGTAGTACCACCCTGGTGTCACACATGTACCACTTGGTCGGAGTCACCTAGTGCAG” was tested. Which binding signal did it give?
A: Its binding signal is 3910 fluorescence intensity (a.u.).

Q: Which binding signal does the source give for “TACTTCTTCTAAATGCTATAGCCAGGGAATGCAAACGAGACGGAGTCACCTAGTGCAG” here?
A: Its binding signal is 42000 fluorescence intensity (a.u.).

Q: For “AACTTTTAATGATGTTCAACATGGGAAAATATGTGGTGGACGGAGTCACCTAGTGCAG”, which binding signal is on record?
A: The binding signal was 8320 fluorescence intensity (a.u.).

Q: With “TCGGCCAATGCGGAGCCGTCAGCTCTCCGCTGCTCGGCTACGGAGTCACCTAGTGCAG” as the sequence, how does the binding signal read?
A: The binding signal was 44400 fluorescence intensity (a.u.).

Q: With “CCACGTGTCAGCATTGCCACATCAGCTTCCTCTCTCTTTTCGGAGTCACCTAGTGCAG” as the sequence, how does the binding signal read?
A: The binding signal was 24100 fluorescence intensity (a.u.).

Q: “GAGAGAAGAGGGGAAAAGAGAGAGGAGTTTGATGACGTGGCGGAGTCACCTAGTGCAG” was tested. Which binding signal did it give?
A: The binding signal was 39300 fluorescence intensity (a.u.).

Q: Which binding signal does the source give for “TGCTATGCTATGGCAAGAACATCTTGAGCCATGACATCATCGGAGTCACCTAGTGCAG” here?
A: Its binding signal is 4390 fluorescence intensity (a.u.).

Q: Which binding signal does the source give for “ACATTCTAGCCATTCATTCTTCACACCTCATTTAATCCTACGGAGTCACCTAGTGCAG” here?
A: The binding signal was 3280 fluorescence intensity (a.u.).

Q: Which binding signal does the source give for “GCACATCTTCCTTAATTGCCAAAAGAGTAAATTTCACGAACGGAGTCACCTAGTGCAG” here?
A: The binding signal was 43300 fluorescence intensity (a.u.).

Q: “GTGGAGTGCGGTGGACGGAGCGGCGGGGCGGGGCGGTCAGCGGAGTCACCTAGTGCAG” was tested. Which binding signal did it give?
A: Its binding signal is 6720 fluorescence intensity (a.u.).

Q: Which binding signal does the source give for “TGGGCCCACCCCTCCACTCGCCCTCCTCTTCCCGCCACGTCGGAGTCACCTAGTGCAG” here?
A: Its binding signal is 6190 fluorescence intensity (a.u.).

Q: Which binding signal does the source give for “TGGATAAGGATGTGTGAGACGTGTGATCTTTACTTGTTGGCGGAGTCACCTAGTGCAG” here?
A: Its binding signal is 3980 fluorescence intensity (a.u.).

Q: “GCATGGTGGCGGCGGGAAGGAGGAGTGGGGCGGCGGGTGCCGGAGTCACCTAGTGCAG” was tested. Which binding signal did it give?
A: Its binding signal is 3770 fluorescence intensity (a.u.).

Q: For “TTTGCGAACGTAATTCCATTAATTAAACACACGTCTATATCGGAGTCACCTAGTGCAG”, which binding signal is on record?
A: The binding signal was 3220 fluorescence intensity (a.u.).

Q: Which binding signal does the source give for “GCATGTTTTGAGTTTGAAAGTTTTAAATTTTGAGTTGAAACGGAGTCACCTAGTGCAG” here?
A: The binding signal was 50200 fluorescence intensity (a.u.).

Q: “CCGACGAGGACGAGGCGGCGTGGTCGAAGCCGGCGGTCGGCGGAGTCACCTAGTGCAG” was tested. Which binding signal did it give?
A: The binding signal was 42500 fluorescence intensity (a.u.).

Q: With “ACACTGCCACGTCAGCGCCACGTTAGCAAAACCGTCCTCCCGGAGTCACCTAGTGCAG” as the sequence, how does the binding signal read?
A: Its binding signal is 35500 fluorescence intensity (a.u.).

Q: “GTCACCGAAGGCGATTAAGGGACAAGCTATAGCTGATTTTCGGAGTCACCTAGTGCAG” was tested. Which binding signal did it give?
A: The binding signal was 46100 fluorescence intensity (a.u.).

Q: With “ATGTCAAGACAACAACAGTTGTAAATGTGATCTGGACATACGGAGTCACCTAGTGCAG” as the sequence, how does the binding signal read?
A: The binding signal was 3540 fluorescence intensity (a.u.).

Q: “TAGCATAGCCAACTGCTGACTCCAAATTATCTATAGTCAACGGAGTCACCTAGTGCAG” was tested. Which binding signal did it give?
A: Its binding signal is 3850 fluorescence intensity (a.u.).

Q: How did the binding signal turn out when “AGCTCGTGACGTTAATCTCCGTATAACCAAGCCATGTTGTCGGAGTCACCTAGTGCAG” was run?
A: The binding signal was 6620 fluorescence intensity (a.u.).

Q: For “GCCGCGCCGCGCCGTGGCGTGGCGTGGCGTGGCGCGGCCACGGAGTCACCTAGTGCAG”, which binding signal is on record?
A: Its binding signal is 6530 fluorescence intensity (a.u.).

Q: “GGCAACGCACCACGCTGCACGCGTCCGTGGTCGCCGCGAACGGAGTCACCTAGTGCAG” was tested. Which binding signal did it give?
A: The binding signal was 3150 fluorescence intensity (a.u.).

Q: With “TGGCCATCGCCTACGGTGAGCAGTCATCGTCGTCCATCCGCGGAGTCACCTAGTGCAG” as the sequence, how does the binding signal read?
A: The binding signal was 4090 fluorescence intensity (a.u.).

Q: “AAGTAGGCGTAGTTAAATCAAATGAGTGCTGTGCTGTCCACGGAGTCACCTAGTGCAG” was tested. Which binding signal did it give?
A: Its binding signal is 3400 fluorescence intensity (a.u.).

Q: Which binding signal does the source give for “TCCAAATAGCACGTACGCATGCATGCGTCCATGCCATCTCCGGAGTCACCTAGTGCAG” here?
A: Its binding signal is 3270 fluorescence intensity (a.u.).

Q: How did the binding signal turn out when “CATGCAGTCAATAGTGTGACTGTAACTTAAACGGTCACACCGGAGTCACCTAGTGCAG” was run?
A: Its binding signal is 3750 fluorescence intensity (a.u.).

Q: For “TGGCCCAACACATCAACGTTACATCACGGGCTTTAACGTTCGGAGTCACCTAGTGCAG”, which binding signal is on record?
A: Its binding signal is 3290 fluorescence intensity (a.u.).

Q: For “GTATCAAAACATATTCAATCATAGATTTAATGAAAACTAACGGAGTCACCTAGTGCAG”, which binding signal is on record?
A: Its binding signal is 3360 fluorescence intensity (a.u.).

Q: “TTGCTGCAGTTCTCGTATGCTTCCTAGTACTATCTGCGTTCGGAGTCACCTAGTGCAG” was tested. Which binding signal did it give?
A: The binding signal was 3230 fluorescence intensity (a.u.).

Q: How did the binding signal turn out when “ATATGAGATATTTCATATGCTGTTTATTGCTGCTGCCAGACGGAGTCACCTAGTGCAG” was run?
A: The binding signal was 6080 fluorescence intensity (a.u.).

Q: With “ACCAAACACCGCAAAATAAACAGTCATCCTCCGCACCGCGCGGAGTCACCTAGTGCAG” as the sequence, how does the binding signal read?
A: The binding signal was 4480 fluorescence intensity (a.u.).

Q: Which binding signal does the source give for “GAGCGAGGCGAGGGTGGGGAGGCGGAGGAGGATGTCCAGGCGGAGTCACCTAGTGCAG” here?
A: Its binding signal is 4580 fluorescence intensity (a.u.).

Q: “CATCTAATTGCCACATAAGCGCCACGTCAACGACACGTTGCGGAGTCACCTAGTGCAG” was tested. Which binding signal did it give?
A: Its binding signal is 41300 fluorescence intensity (a.u.).

Q: For “GATATCATGTAGGAGTAGTAGTTGTTATGTGTGTGGGCTACGGAGTCACCTAGTGCAG”, which binding signal is on record?
A: The binding signal was 13000 fluorescence intensity (a.u.).

Q: How did the binding signal turn out when “TCTTTAGTCCCGGTTCCTATTTAAACCGGGATTATTGTGGCGGAGTCACCTAGTGCAG” was run?
A: The binding signal was 47900 fluorescence intensity (a.u.).

Q: How did the binding signal turn out when “CTTAATTAATTATACACACAAACATTCCCTCCAATGCATGCGGAGTCACCTAGTGCAG” was run?
A: Its binding signal is 3760 fluorescence intensity (a.u.).

Q: Which binding signal does the source give for “AATTACAGATTCCGTCAGAAAACTGTGAGACAGATTTATTCGGAGTCACCTAGTGCAG” here?
A: The binding signal was 3290 fluorescence intensity (a.u.).

Q: Which binding signal does the source give for “CACACGCAAAGCTGCAAAAGTTGAATTCCATTATTCCACACGGAGTCACCTAGTGCAG” here?
A: The binding signal was 65500 fluorescence intensity (a.u.).

Q: For “ACACTAATTTCAAGGTTGCTCGTGAGTCATAATCCTGACGCGGAGTCACCTAGTGCAG”, which binding signal is on record?
A: The binding signal was 7720 fluorescence intensity (a.u.).

Q: How did the binding signal turn out when “ATTAGGCTCAAAAGATTCGTCTCGCGATTTTCAGACGAGCCGGAGTCACCTAGTGCAG” was run?
A: Its binding signal is 41800 fluorescence intensity (a.u.).

Q: “GTGAGACTGGCGAGGCCCTTCTTGCGTGGCGCTGCAAGCTCGGAGTCACCTAGTGCAG” was tested. Which binding signal did it give?
A: Its binding signal is 7600 fluorescence intensity (a.u.).

Q: How did the binding signal turn out when “CATAGCCTTTTGCATATGCGTCAAGCGTCTATACGATTCGCGGAGTCACCTAGTGCAG” was run?
A: Its binding signal is 3900 fluorescence intensity (a.u.).

Q: Which binding signal does the source give for “GCGCTGACGTGTCGCTATCCTACTGGAACACACCACGTCACGGAGTCACCTAGTGCAG” here?
A: Its binding signal is 46500 fluorescence intensity (a.u.).
